From PubChem BioAssay
TMEM16A act – TMEM16A chloride channel activators or potentiators, primary screen, cell-based, HTS. Anoctamin-1 (Mus musculus), Q8BHY3. HEK293 TMEM16A/YFP-H148Q/I152L, iodide quench fluorescence; stronger effect = lower value. B-score at 10 µM. 340,000 compounds, 0.3% hits. AID 623877, 2012;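 active = fluorescence-ratio B-score plate-corrected deviation score at least 3 library SD below zero, with starting fluorescence score within 5 deviations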;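 also: channel opened by trigger with iodide after compound preincubation; score built on the fluorescence ratio of max minus min over baseline; more negative score means more quench and so TMEM16A activation or potentiation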
CHT PAM – CHT positive allosteric modulators, primary screen, cell-based, membrane potential dye, choline EC20 | High affinity choline transporter 1 (Homo sapiens), Q9GZV3 | CHT-expressing cells; stronger effect = higher value; LV-AA mutant CHT in HEK293 cells | B-score at 10 µM | 310,000 compounds, 0.49% hits | AID 488977, 2010;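 active = initial fluorescence not abnormally high and integrated response B-score, plate-corrected, over 3 SD above library mean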
Target sequence (Q9GZV3 whole entry, looked up): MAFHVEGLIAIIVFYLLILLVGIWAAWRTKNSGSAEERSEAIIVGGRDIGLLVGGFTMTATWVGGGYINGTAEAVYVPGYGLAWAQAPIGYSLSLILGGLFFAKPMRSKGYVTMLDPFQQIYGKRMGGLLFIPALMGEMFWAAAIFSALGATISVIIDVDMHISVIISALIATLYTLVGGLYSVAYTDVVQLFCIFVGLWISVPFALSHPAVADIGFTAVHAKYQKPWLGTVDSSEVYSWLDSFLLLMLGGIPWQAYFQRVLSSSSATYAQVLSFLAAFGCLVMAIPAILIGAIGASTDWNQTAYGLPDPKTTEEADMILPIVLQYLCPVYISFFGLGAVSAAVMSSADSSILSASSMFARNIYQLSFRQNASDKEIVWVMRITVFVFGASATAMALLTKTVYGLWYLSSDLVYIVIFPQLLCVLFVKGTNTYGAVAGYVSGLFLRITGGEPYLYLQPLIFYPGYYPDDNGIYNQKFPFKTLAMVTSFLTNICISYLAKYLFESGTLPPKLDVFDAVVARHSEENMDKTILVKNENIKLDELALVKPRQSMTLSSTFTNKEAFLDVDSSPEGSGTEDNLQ
HDAC3 inhib – HDAC3 deacetylase inhibitors, primary screen, biochemical, fluorescence, cell-free homogeneous; AID 2718, 2010; inhibition, % at 8.3 µM; Histone deacetylase 3 (Homo sapiens), O15379; recombinant HDAC3, fluorogenic peptide/trypsin coupled; 320,000 compounds, 0.15% hits; in the data active = inhibition above about 26%, passing the limit was not always enough
ANO1 block – TMEM16A chloride channel inhibitors, primary screen, cell-based, HTS | Anoctamin-1 (Mus musculus), Q8BHY3 | HEK293 TMEM16A/YFP iodide influx fluorescence, ionomycin | normalized B-score (activity score, 25-100; higher = stronger inhibition) at 10 µM | 310,000 compounds, 1.2% hits | AID 588511, 2011;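 active = ratio plate-corrected score three or more library SD toward inhibition, starting fluorescence score within five deviations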;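 also: score derived from kinetic fluorescence span divided by baseline fluorescence per well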
CHT inh – inhibitors of human choline transporter CHT. CHT-expressing cells, membrane potential dye, choline response; stronger effect = lower value. B-score at 10 µM. 310,000 compounds, 0.86% hits. AID 488975, 2010;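 active = B-score over 3 SD under the library average, and starting fluorescence ratio not unusually high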;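 also: choline stimulus applied at its EC90 after an EC20 pre-addition; B-score computed on integrated fluorescence ratio after choline addition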
PHOSPHO1 inh – PubChem AID 1565; inhibition, % at 13.3 µM; recombinant PHOSPHO1, absorbance phosphatase assay; 290,000 compounds, 1.1% hits; Phosphoethanolamine/phosphocholine phosphatase (Homo sapiens), Q8TCT1; in the data active = inhibition above about 60%
TMEM16A reconf – TMEM16A chloride channel inhibitors, confirmation, cell-based, re-confirmation; 2,300 compounds, 39% hits; inhibition, % at 10 µM; HEK293 TMEM16A/YFP-H148Q, iodide quench fluorescence; ionomycin added to raise cell calcium; shares compounds with ANO1 block;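 active = mean duplicate percent inhibition, scaled so buffer wells are 0 and the reference blocker 100, over three buffer SD above buffer mean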
TMEM16A Ca cntr – calcium mobilization in TMEM16A/YFP HEK293 cells, confirmation, counter-screen for TMEM16A inhibitor project. shares compounds with ANO1 block. calcium response (% of ionomycin), % at 10 µM. Fluo4 calcium mobilization. 2,300 compounds, 2% hits. AID 652231, 2013;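 active = duplicate-averaged calcium signal over 20% of the ionomycin maximum, relative to buffer baseline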;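 also: each well's signal is peak minus trough fluorescence divided by its pre-addition baseline; 0% = buffer wells and 100% = ionomycin wells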
YFP-HEK293 quench – iodide YFP quench changes in parental YFP-HEK293, counter-screen for TMEM16A inhibitor project, cell-based; AID 652233, 2013; YFP ratio F(max-min)/F0 at 10 µM; ionomycin; shares compounds with ANO1 block; 2,300 tested, under 10 active;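 active = yellow fluorescent protein signal ratio exceeding the buffer control mean by over 5 SD of those controls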;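 also: ratio is mean of duplicate wells from kinetic YFP trace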
ClC-1 rat inh – ClC-1 chloride channel inhibition, selectivity assay for TMEM16A inhibitor project, cell-based, voltage-dependent ClC-1. 2,300 tested, under 10 active. CHO ClC-1-YFP, iodide influx fluorescence quench; iodide control reads 0, buffer control 100. ratio percent, % at 10 µM. shares compounds with ANO1 block. AID 652236, 2013;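 active = duplicate-mean ratio percent above the mean of iodide-only control wells, which defines zero, plus 5 of their SD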;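 also: higher percent means stronger block of ClC-1 iodide influx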
* marks the source's active call; other numbers are inactive results. Shown are actives, neighbours in structure and some others; about 3.2% of the full set was active somewhere.

What do the screens show for `Cc1noc(C)c1COC(=O)c1cc(C)n(-c2ccccc2)c1C`?
TMEM16A act: inactive; CHT PAM: inactive; HDAC3 inhib: 2; ANO1 block: 25*; CHT inh: inactive; PHOSPHO1 inh: 14; TMEM16A reconf: 22%*; TMEM16A Ca cntr: inactive; YFP-HEK293 quench: -0.99; ClC-1 rat inh: -12

Results for O=C(Nn1c(C2CCCCC2)nc2ccccc2c1=O)c1ccc(Cl)c([N+](=O)[O-])c1 ?
TMEM16A act: inactive; CHT PAM: inactive; HDAC3 inhib: -1; ANO1 block: 25*; CHT inh: inactive; PHOSPHO1 inh: -19; TMEM16A reconf: 22%*; TMEM16A Ca cntr: inactive; YFP-HEK293 quench: -1.1; ClC-1 rat inh: -9

What do the screens show for `COc1ccc(-c2nnc(SCC(N)=O)n2N)cc1`?
TMEM16A act: inactive; CHT PAM: inactive; HDAC3 inhib: -1; ANO1 block: inactive; CHT inh: inactive; PHOSPHO1 inh: 32

What do the screens show for `COc1ccc(N(C)C(=O)c2cc3c(s2)-c2ccc(Cl)cc2S(=O)(=O)C3)c(OC)c1`?
TMEM16A act: inactive; CHT PAM: inactive; HDAC3 inhib: 7; ANO1 block: 25*; CHT inh: inactive; PHOSPHO1 inh: 32; TMEM16A reconf: 26%*; TMEM16A Ca cntr: inactive; YFP-HEK293 quench: -0.81; ClC-1 rat inh: -8

Results for CCOC(=O)c1c(NC(=O)C(C)N2CCN(C(=O)c3ccco3)CC2)sc2c1CCCC2 (centres undefined) ?
TMEM16A act: inactive; CHT PAM: inactive; HDAC3 inhib: 9; ANO1 block: 25*; CHT inh: inactive; PHOSPHO1 inh: 20; TMEM16A reconf: inactive; TMEM16A Ca cntr: inactive; YFP-HEK293 quench: -1.2; ClC-1 rat inh: -13

How did CCOC(=O)c1c(NC(=O)c2ccc(C)cc2)sc2c1CC(C)(C)NC2(C)C do in these assays?
CHT PAM: inactive; HDAC3 inhib: -3; ANO1 block: inactive; CHT inh: inactive; PHOSPHO1 inh: 8

Results for CC(C)OP(=O)(OC(C)C)C(O)c1ccc(N(C)C)cc1 (centres undefined) ?
TMEM16A act: inactive; CHT PAM: inactive; HDAC3 inhib: -1; ANO1 block: inactive; CHT inh: inactive; PHOSPHO1 inh: 15

How did Cc1ccsc1/C=N/Nc1ncc(Cl)cc1Cl do in these assays?
TMEM16A act: inactive; CHT PAM: inactive; HDAC3 inhib: 7; ANO1 block: 100*; CHT inh: inactive; PHOSPHO1 inh: -2; TMEM16A reconf: 40%*; TMEM16A Ca cntr: inactive; YFP-HEK293 quench: -0.94; ClC-1 rat inh: -8

Results for O=C(Nc1nccs1)c1ccc([N+](=O)[O-])cc1 ?
TMEM16A act: inactive; CHT PAM: inactive; HDAC3 inhib: 3; ANO1 block: inactive; CHT inh: inactive; PHOSPHO1 inh: 38

How did CCOC(=O)c1sc(NC(=O)c2c(OC)cccc2OC)nc1C do in these assays?
TMEM16A act: inactive; CHT PAM: inactive; HDAC3 inhib: 2; ANO1 block: inactive; CHT inh: inactive; PHOSPHO1 inh: -18

What do the screens show for `Cn1c(-c2ccccc2)c(C=O)c2ccccc21`?
TMEM16A act: inactive; CHT PAM: inactive; HDAC3 inhib: -2; ANO1 block: inactive; CHT inh: inactive; PHOSPHO1 inh: 36

How did Cc1ccc(C(=O)NNC(=O)COC(=O)COc2ccccc2C#N)cc1 do in these assays?
TMEM16A act: inactive

Results for O=C(N/N=C/c1ccccc1)c1ccc(OCc2ccccc2)cc1 ?
TMEM16A act: inactive; CHT PAM: inactive; HDAC3 inhib: -1; ANO1 block: inactive; CHT inh: inactive; PHOSPHO1 inh: 32

How did O=C(Nc1ccccn1)c1cccnc1 do in these assays?
TMEM16A act: inactive; CHT PAM: inactive; HDAC3 inhib: -4; ANO1 block: inactive; CHT inh: inactive; PHOSPHO1 inh: -75

What do the screens show for `Cc1cc(C)c(OCCCCN2CCNCC2)c(C)c1`?
TMEM16A act: inactive; CHT PAM: inactive; HDAC3 inhib: -1; ANO1 block: inactive; CHT inh: inactive; PHOSPHO1 inh: 40

What do the screens show for `COc1ccc2cc(CN(Cc3cccnc3)S(=O)(=O)c3ccccc3)c(=O)[nH]c2c1`?
TMEM16A act: inactive; CHT PAM: inactive; HDAC3 inhib: -7; ANO1 block: 100*; CHT inh: inactive; PHOSPHO1 inh: 16; TMEM16A reconf: inactive; TMEM16A Ca cntr: inactive; YFP-HEK293 quench: -0.86; ClC-1 rat inh: -6

How did CCC(Sc1ncccc1C(=O)OCCN1CCCC1=O)C(=O)NCc1ccco1 (centres undefined) do in these assays?
TMEM16A act: inactive; CHT PAM: inactive; HDAC3 inhib: 4; ANO1 block: inactive; CHT inh: inactive; PHOSPHO1 inh: 36

What do the screens show for `O=C(NCc1cccc(OC(F)(F)F)c1)c1cccc2c1C(=O)c1ccc(-c3ccc(F)cc3OCc3ccccc3)cc1S2(=O)=O`?
TMEM16A act: inactive; HDAC3 inhib: -3

Results for CCc1nn(C(C)C(=O)NCCN2CCN(c3cccc(C)c3C)CC2)c(=O)c2cc3occc3n12 (centres undefined) ?
TMEM16A act: inactive; CHT PAM: inactive; HDAC3 inhib: 2; ANO1 block: inactive; CHT inh: inactive; PHOSPHO1 inh: -28; TMEM16A reconf: inactive; TMEM16A Ca cntr: inactive; YFP-HEK293 quench: -1; ClC-1 rat inh: 2
